Values joined by “and” are separate entries in the source; they are usually repeats but may differ in a detail not shown here. Equal values may be shown once. Compounds without any hit were thinned out: in the full panel of roughly 83,000, 20% have a hit.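 Growth was measured after 48 h exposure to one concentration of compound in 96-well plates. Values under 10 count as active.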 Active and inactive are the calls of the source.
Key:
Experiment in all cases: NCI-60 one-dose screen, 48 h (100 = growth as untreated, 0 = no growth, -100 = all killed)
BT-549 breast = details: 10 µM unless noted
MDA-MB-435 melanoma = details: 10 µM unless noted
SW-620 colon = details: 10 µM unless noted
MCF7 breast = system: MCF7 breast
HCT-116 colon = details: 10 µM unless noted
HCC-2998 colon = details: 10 µM unless noted
KM12 colon = details: 10 µM unless noted

Measured: growth

O=c1[nH]c(Cl)nc2c1cnn2-c1ccccc1
inactive: BT-549 breast 52.9% | MDA-MB-435 melanoma 52.4% | SW-620 colon 50.6% | MCF7 breast; 10 µM unless noted 84.3% | HCT-116 colon 31% | HCC-2998 colon 91.2% | KM12 colon 18.6%

Cn1c(N)c(N=O)c(=O)[nH]c1=O
inactive: BT-549 breast 93.5% | MDA-MB-435 melanoma 108% | SW-620 colon 107% | MCF7 breast; 10 µM unless noted 106% | HCT-116 colon 104% | HCC-2998 colon 118% | KM12 colon 99%

O=c1cc(-c2cccnc2)oc2c1ccc1ccccc12
inactive: BT-549 breast 81.1% | MDA-MB-435 melanoma 67% | SW-620 colon 81.5% | MCF7 breast; 10 µM unless noted 73.6% | HCT-116 colon 55.7% | HCC-2998 colon 89.2% | KM12 colon 95.8%

Cn1[nH]cc(/C=N/C(N)=O)c1=O
inactive: BT-549 breast 113% | MDA-MB-435 melanoma 119% | SW-620 colon 102% | MCF7 breast; 10 µM unless noted 99.6% | HCT-116 colon 109% | HCC-2998 colon 103%

CCN1CCN(c2cc(-c3cn[nH]c3-c3cc(C)cc(OC)c3)nc(-c3cccnc3)n2)CC1
inactive: BT-549 breast 92.9% | MDA-MB-435 melanoma 81.2% | SW-620 colon 82.6% | MCF7 breast; 10 µM unless noted 82.6% | HCT-116 colon 38.4% | HCC-2998 colon 91.3% | KM12 colon 50.6%

Fc1ccc(-c2nc(Nc3ccc(-c4nc5ccccc5[nH]4)cc3)nc(N3CCOCC3)n2)cc1
active: BT-549 breast -73.6% | MDA-MB-435 melanoma -86.1% | SW-620 colon -74.2% | MCF7 breast; 10 µM unless noted -73.8% | HCT-116 colon -85.5% | HCC-2998 colon -89.9% | KM12 colon -91.3%

Cc1cc(NC(=O)c2ccc(N)cc2)ccc1N=Nc1ccc2c(O)c(N=Nc3ccc(Cl)c(S(=O)(=O)O)c3)c(S(=O)(=O)O)cc2c1
inactive: BT-549 breast 102% | MDA-MB-435 melanoma 95.5% | SW-620 colon 92.6% | MCF7 breast; 10 µM unless noted 80.1% | HCT-116 colon 71.5% | HCC-2998 colon 73.1% | KM12 colon 90%

Fc1ccc(-c2nnc(-c3c(-c4ccc(F)cc4)nc4ncccn34)o2)cc1
inactive: BT-549 breast 99.9% | MDA-MB-435 melanoma 97% | SW-620 colon 108% | MCF7 breast; 10 µM unless noted 92.4% | HCT-116 colon 94.5% | HCC-2998 colon 111% | KM12 colon 103%

Cc1ccc(NC(=O)Nc2ccc(-c3cccnc3)cc2N2CCC(CO)CC2)cc1
inactive: BT-549 breast 25.2% | SW-620 colon 20.3% | HCC-2998 colon 14.1% | KM12 colon 20.1%
active: MDA-MB-435 melanoma 4.25% | MCF7 breast; 10 µM unless noted 9.77% | HCT-116 colon 8.43%

CO[C@H]1/C=C/O[C@@]2(C)Oc3c(C)c(O)c4c(O)c(c(/C=N/N5CCN(C)CC5)c(O)c4c3C2=O)NC(=O)/C(C)=C\C=C\C(C)[C@H](O)[C@@H](C)[C@@H](O)[C@@H](C)[C@@H](OC(C)=O)[C@@H]1C (some centres not stated)
inactive: BT-549 breast 99.2% | MDA-MB-435 melanoma 103% | SW-620 colon 107% | MCF7 breast; 10 µM unless noted 98.7% | HCT-116 colon 101% | HCC-2998 colon 99.5% | KM12 colon 100%

COc1ccc(Nc2ccnc(NCCCNc3ccnc4cc(Cl)ccc34)n2)cc1
active: BT-549 breast -16.8% | MDA-MB-435 melanoma -94.7% | SW-620 colon -48.7% | MCF7 breast; 10 µM unless noted -2.74% | HCT-116 colon -100% | HCC-2998 colon -74.9%

Cc1ccccc1NC(=O)c1cc2ccccc2cc1O
inactive: MDA-MB-435 melanoma 28.6% | SW-620 colon 47.2% | MCF7 breast; 10 µM unless noted 80.5% | HCT-116 colon 30.3% | HCC-2998 colon 81.5% | KM12 colon 23.4%
active: BT-549 breast -0.275%

c1ccc2c(c1)[nH]c1c2cc[n+]2cc3c(cc12)CCCC3
active: MCF7 breast; 10 µM -13.9% | MCF7 breast; 100 µM -78.5% and -87.5%
inactive: BT-549 breast 72.7% | MDA-MB-435 melanoma 11.5% | SW-620 colon 20.7% | HCT-116 colon 14.7% | HCC-2998 colon 24.6% | KM12 colon 26.4%

NC(=O)SCC(=O)Nc1ccccc1-c1ccccc1
inactive: BT-549 breast 89.4% | MDA-MB-435 melanoma 109% | SW-620 colon 115% | MCF7 breast; 10 µM unless noted 94.8% | HCT-116 colon 87.4% | HCC-2998 colon 95.5%

NC(=Nc1ccccc1)SCCCCSC(N)=Nc1ccccc1
inactive: BT-549 breast 86.4% | MDA-MB-435 melanoma 89.4% | SW-620 colon 92.3% | MCF7 breast; 10 µM unless noted 87.5% | HCT-116 colon 88% | HCC-2998 colon 77.6% | KM12 colon 94.2%

CCCc1cccc(CCC)c1O
inactive: BT-549 breast 117% | MDA-MB-435 melanoma 106% | SW-620 colon 104% | MCF7 breast; 10 µM unless noted 113% | HCT-116 colon 115% | HCC-2998 colon 100% | KM12 colon 112%

C[N+]1(CCc2ccccc2)CCC(CCC2CC[N+](C)(CCc3ccccc3)CC2)CC1 (configuration not stated)
inactive: BT-549 breast 106% | MDA-MB-435 melanoma 104% | SW-620 colon 98.8% | MCF7 breast; 10 µM unless noted 98.6% | HCT-116 colon 95.1% | HCC-2998 colon 101% | KM12 colon 111%

COc1ccc(-c2cc(Cc3cccs3)c(=O)n(Cn3cncn3)n2)cc1
inactive: BT-549 breast 109% | MDA-MB-435 melanoma 106% | SW-620 colon 110% | MCF7 breast; 10 µM unless noted 93.2% | HCT-116 colon 101% | HCC-2998 colon 108% | KM12 colon 108%

COc1ccc(CCN2CCCN3C2=Nc2ccccc2S3(=O)=O)cc1
active: MDA-MB-435 melanoma -5.64%
inactive: BT-549 breast 50.2% | SW-620 colon 28% | MCF7 breast; 10 µM unless noted 19.3% | HCT-116 colon 17.4% | HCC-2998 colon 21.7% | KM12 colon 25.8%

COc1ccccc1[C@H]1c2[nH]c3ccccc3c2C[C@H]2C(=O)N(CCCCCCC(=O)NO)CC(=O)N12
inactive: BT-549 breast 67.8% | MDA-MB-435 melanoma 45.4% | SW-620 colon 15.6% | MCF7 breast; 10 µM unless noted 37.7% | HCT-116 colon 18.3% | HCC-2998 colon 38.9% | KM12 colon 77.8%

O=C1/C(=C/c2ccc([N+](=O)[O-])o2)Oc2ccc(Cl)cc21
active: BT-549 breast -53.4% | MDA-MB-435 melanoma -72.8% | SW-620 colon -78.7% | MCF7 breast; 10 µM unless noted -24.6% | HCT-116 colon -26.6%

CCC1=C(c2ccc(OC)cc2)C(C)(C)Oc2cc(O)c(CN3CCCC3)cc21
inactive: BT-549 breast 65.7% | MDA-MB-435 melanoma 70.9% | SW-620 colon 89.7% | MCF7 breast; 10 µM unless noted 89.7% | HCT-116 colon 46.9% | HCC-2998 colon 18.1% | KM12 colon 81.1%

COC(=O)C[C@@H]1CC=CC(=O)/C1=C(O)/C=C/c1ccccc1
active: BT-549 breast -36.3% | MDA-MB-435 melanoma -32.1% | SW-620 colon -81.7% | MCF7 breast; 10 µM unless noted -3.08% | HCT-116 colon -92.2% | HCC-2998 colon -95.1% | KM12 colon -76.3%

CCn1c2ccccc2c2ccc(C(C)=O)cc21
inactive: BT-549 breast 96.9% | MDA-MB-435 melanoma 104% | SW-620 colon 114% | MCF7 breast; 10 µM unless noted 102% | HCT-116 colon 105% | HCC-2998 colon 108% | KM12 colon 115%

CCN1C(=O)c2ccc3c4c(ccc(c24)C1=O)C(=O)N(CCCNCc1ccccc1OC)C3=O
active: BT-549 breast -75.9% | MDA-MB-435 melanoma -80.3% | SW-620 colon -57.4% | MCF7 breast; 10 µM unless noted -25.5% | HCT-116 colon -79% | HCC-2998 colon -82.6% | KM12 colon -35.1%

CC[N+](C)(CC)CCCC(C)Nc1ccnc2cc(Cl)ccc12 (configuration not stated)
inactive: BT-549 breast 117% | MDA-MB-435 melanoma 108% | SW-620 colon 106% | MCF7 breast; 10 µM unless noted 96.4% | HCT-116 colon 110% | HCC-2998 colon 119% | KM12 colon 102%

CC(c1ccccn1)C(C)(O)C(C)c1ccccn1 (configuration not stated)
inactive: BT-549 breast 108% | MDA-MB-435 melanoma 104% | SW-620 colon 112% | MCF7 breast; 10 µM unless noted 103% | HCT-116 colon 108% | HCC-2998 colon 104% | KM12 colon 105%

C[N+]1(CCC[N+]2(C)C[C@@H]3[C@H](C2)[C@@H]2C=C[C@H]3C2)CCOCC1 (some centres not stated)
inactive: BT-549 breast 103% | MDA-MB-435 melanoma 113% | SW-620 colon 106% | MCF7 breast; 10 µM unless noted 107% | HCT-116 colon 105% | HCC-2998 colon 112% | KM12 colon 108%

CCCC[N+](CCCC)=c1ccc2nc3c(C)cc(N(CC)CC)cc3sc-2c1
inactive: HCC-2998 colon 24.4%
active: BT-549 breast 2.12% | MDA-MB-435 melanoma -88.1% | SW-620 colon -71.9% | MCF7 breast; 10 µM unless noted -50% | HCT-116 colon -24.7% | KM12 colon 0.608%

CCCCCCCC/C=C/CCCCCCCC1=NC(C)(C)CN1CCO
active: MDA-MB-435 melanoma -31.9% | SW-620 colon -66.3% | MCF7 breast; 10 µM unless noted -55.5% | HCT-116 colon -68% | HCC-2998 colon -86.6% | KM12 colon -68.5%
inactive: BT-549 breast 78.1%

COc1ccc2nccc(/C=C/c3ccnc4ccc(OC)cc34)c2c1
inactive: BT-549 breast 189% | MDA-MB-435 melanoma 111% | SW-620 colon 104% | MCF7 breast; 10 µM unless noted 88.1% | HCT-116 colon 102% | HCC-2998 colon 96.5% | KM12 colon 99.5%

Cn1cc(-c2csc(-c3cn(C)c4ncccc34)n2)c2cccnc21
inactive: BT-549 breast 93.6% | MDA-MB-435 melanoma 75.8% | SW-620 colon 92.4% | MCF7 breast; 10 µM unless noted 91.6% | HCT-116 colon 95% | HCC-2998 colon 99.2% | KM12 colon 96.4%

CC1SC(c2c(Cl)cccc2Cl)N(NC(=O)c2[nH]c3ccc(F)cc3c2-c2ccccc2)C1=O (configuration not stated)
inactive: BT-549 breast 75.7% | MDA-MB-435 melanoma 61.9% | SW-620 colon 17% | MCF7 breast; 10 µM unless noted 42.3% | HCC-2998 colon 11.2% | KM12 colon 46.4%
active: HCT-116 colon -43.8%

CC12CCCCC1C(C(N)=O)C(=O)O2 (configuration not stated)
inactive: BT-549 breast 113% | MDA-MB-435 melanoma 120% | SW-620 colon 104% | MCF7 breast; 10 µM unless noted 99.3% | HCT-116 colon 112% | HCC-2998 colon 99.6%

Nc1nonc1-c1nc2ccccc2n1CC(=O)Nc1ccc2c(c1)COC2=O
inactive: BT-549 breast 81.3% | SW-620 colon 59.1% | MCF7 breast; 10 µM unless noted 73.8% | HCT-116 colon 74.1% | HCC-2998 colon 92.3% | KM12 colon 64.4%
active: MDA-MB-435 melanoma 5.9%

CCN1C2=C(SC(=S)C1=C1SC(C(=O)OC)=C(C(=O)OC)S1)SC(=Nc1ccc(OC)cc1)C2=O
active: BT-549 breast -80.5% | MDA-MB-435 melanoma -40.3% | SW-620 colon -67.4% | MCF7 breast; 10 µM unless noted 4.13% | HCT-116 colon -80% | HCC-2998 colon -66.3% | KM12 colon -89.1%
